Experimental data reported in PubChem BioAssay AID1159580 (chemical genetic matrix, 2015).
Out of some 5,500 compounds screened, about 2,000 (36%) were called active. Another 18% or so got no clear call; they are omitted. No stated cut-off is given here; in the data, active means normalized growth mostly below about 0.91 (no sharp cut-off); inconclusive means no clear call, values can overlap the other calls; inactive means mostly above about 0.92. The list shows a part of the results.

Assay: chemical genetic growth profiling, strain panel (AID 1159580);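 further: tested at 20 µM; growth read once vehicle control cultures reached saturation at 30 °C; 1 = growth at the plate median or of vehicle wells; lower values mean less growth of the strain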
Conditions: growth OD

Measured: normalized growth

CN(C(=O)CN(CCO)CC(=O)N(C)C(C)(C)Cc1ccccc1)C(C)(C)Cc1ccccc1
inactive: S. cerevisiae deletion strains, locus YJR066W, strain TOR1, hits give low values 0.977 | S. cerevisiae deletion strains, locus YJR075W, strain HOC1, hits give low values 0.979 | S. cerevisiae deletion strains, locus YKL009W, strain mrt4, hits give low values 0.965 | S. cerevisiae deletion strains, locus YKL068W, hits give low values 0.979 | S. cerevisiae deletion strains, locus YKL085W, strain MDH1 (second series), hits give low values 0.971 | S. cerevisiae deletion strains, locus YKL085W, strain MDH1, hits give low values 0.971 | S. cerevisiae deletion strains, locus YKL160W, strain elf1, hits give low values 1.01 | S. cerevisiae deletion strains, locus YKL190W, strain CNB1, hits give low values 0.992 | S. cerevisiae deletion strains, locus YKR001C, strain vps1, hits give low values 0.998 | S. cerevisiae deletion strains, locus YKR026C, strain gcn3, hits give low values 1.02 | S. cerevisiae deletion strains, locus YKR091W, strain srl3, hits give low values 0.999 | S. cerevisiae deletion strains, locus YLL001W, strain dnm1, hits give low values 1.02 | S. cerevisiae deletion strains, locus YLL026W, hits give low values 1.02 | S. cerevisiae deletion strains, locus YLL041C, strain sdh2, hits give low values 1.01 | S. cerevisiae deletion strains, locus YLR027C, strain aat2, hits give low values 1.02 | S. cerevisiae deletion strains, locus YLR039C, strain RIC1, hits give low values 1.03 | S. cerevisiae deletion strains, locus YLR058C, strain SHM2, hits give low values 0.997 | S. cerevisiae deletion strains, locus YLR102C, strain apc9, hits give low values 0.986 | S. cerevisiae deletion strains, locus YLR113W, strain HOG1, hits give low values 0.987 | S. cerevisiae deletion strains, locus YLR221C, strain rsa3, hits give low values 0.993 | S. cerevisiae deletion strains, locus YLR258W, strain gsy2, hits give low values 1 | S. cerevisiae deletion strains, locus YLR262C, strain YPT6 (second series), hits give low values 1.03 | S. cerevisiae deletion strains, locus YLR262C, strain YPT6, hits give low values 1.02 | S. cerevisiae deletion strains, locus YLR268W, strain sec22, hits give low values 0.962 | S. cerevisiae deletion strains, locus YLR320W, strain mms22, hits give low values 0.99 | S. cerevisiae deletion strains, locus YLR330W, strain CHS5, hits give low values 0.984 | S. cerevisiae deletion strains, locus YLR342W, strain FKS1 (second series), hits give low values 0.985 | S. cerevisiae deletion strains, locus YLR342W, strain FKS1, hits give low values 1.01 | S. cerevisiae deletion strains, locus YLR357W, strain rsc2, hits give low values 1.01 | S. cerevisiae deletion strains, locus YLR370C, strain arc18, hits give low values 1.02 | S. cerevisiae deletion strains, locus YLR371W, strain rom2, hits give low values 0.978 | S. cerevisiae deletion strains, locus YLR384C, strain iki3, hits give low values 1.01 | S. cerevisiae deletion strains, locus YLR418C, strain cdc73, hits give low values 0.989 | S. cerevisiae deletion strains, locus YML016C, strain PPZ1, hits give low values 0.994 | S. cerevisiae deletion strains, locus YML032C, strain rad52, hits give low values 0.98 | S. cerevisiae deletion strains, locus YML120C, strain ndi1, hits give low values 1.02 | S. cerevisiae deletion strains, locus YML124C, strain tub3, hits give low values 0.989 | S. cerevisiae deletion strains, locus YMR058W, strain fet3, hits give low values 1.02 | S. cerevisiae deletion strains, locus YMR078C, strain ctf18, hits give low values 0.974 | S. cerevisiae deletion strains, locus YMR125W, strain sto1, hits give low values 1.02 | S. cerevisiae deletion strains, locus YMR129W, hits give low values 1.01 | S. cerevisiae deletion strains, locus YMR205C, strain PFK2, hits give low values 1 | S. cerevisiae deletion strains, locus YMR223W, strain ubp8, hits give low values 0.97 | S. cerevisiae deletion strains, locus YMR231W, strain pep5, hits give low values 1.01 | S. cerevisiae deletion strains, locus YMR263W, strain SAP30, hits give low values 0.995 | S. cerevisiae deletion strains, locus YMR307W, strain GAS1, hits give low values 0.835 | S. cerevisiae deletion strains, locus YNL067W, strain RPL9B, hits give low values 0.994 | S. cerevisiae deletion strains, locus YNL071W, strain lat1, hits give low values 1.01 | S. cerevisiae deletion strains, locus YNL153C, strain GIM3, hits give low values 1.03 | S. cerevisiae deletion strains, locus YNL183C, strain NPR1, hits give low values 0.944 | S. cerevisiae deletion strains, locus YNL209W, strain ssb2, hits give low values 1.01 | S. cerevisiae deletion strains, locus YNL233W, strain BNI4, hits give low values 0.987 | S. cerevisiae deletion strains, locus YNL248C, strain rpa49, hits give low values 1 | S. cerevisiae deletion strains, locus YNL250W, strain rad50, hits give low values 0.996 | S. cerevisiae deletion strains, locus YNL271C, strain bni1, hits give low values 0.982 | S. cerevisiae deletion strains, locus YNL298W, strain CLA4, hits give low values 0.983 | S. cerevisiae deletion strains, locus YNL307C, strain MCK1, hits give low values 0.99 | S. cerevisiae deletion strains, locus YNL322C, strain KRE1 (second series), hits give low values 1.01 | S. cerevisiae deletion strains, locus YNR049C, strain mso1, hits give low values 1.02 | S. cerevisiae deletion strains, locus YNR052C, strain pop2, hits give low values 0.972 | S. cerevisiae deletion strains, locus YOL006C, strain TOP1, hits give low values 1.05 | S. cerevisiae deletion strains, locus YOL012C, strain htz1 0.857 | S. cerevisiae deletion strains, locus YOL147C, strain pex11, hits give low values 0.987 | S. cerevisiae deletion strains, locus YOR001W, strain rrp6, hits give low values 0.992 | S. cerevisiae deletion strains, locus YOR061W, strain CKA2, hits give low values 0.992 | S. cerevisiae deletion strains, locus YOR069W, strain VPS5, hits give low values 0.991 | S. cerevisiae deletion strains, locus YOR070C, strain gyp1, hits give low values 1.02 | S. cerevisiae deletion strains, locus YOR080W, strain dia2, hits give low values 1.01 | S. cerevisiae deletion strains, locus YOR083W, strain WHI5, hits give low values 1 | S. cerevisiae deletion strains, locus YOR106W, strain vam3, hits give low values 1.02 | S. cerevisiae deletion strains, locus YOR136W, strain idh2, hits give low values 0.984 | S. cerevisiae deletion strains, locus YOR144C, strain elg1, hits give low values 0.99 | S. cerevisiae deletion strains, locus YOR184W, strain ser1, hits give low values 0.976 | S. cerevisiae deletion strains, locus YOR231W, strain MKK1, hits give low values 0.991 | S. cerevisiae deletion strains, locus YOR265W, strain rbl2, hits give low values 1.02 | S. cerevisiae deletion strains, locus YOR270C, strain vph1, hits give low values 1.09 | S. cerevisiae deletion strains, locus YOR290C, strain snf2, hits give low values 1.01 | S. cerevisiae deletion strains, locus YOR316C, strain cot1, hits give low values 0.971 | S. cerevisiae deletion strains, locus YPL051W, strain arl3, hits give low values 0.999 | S. cerevisiae deletion strains, locus YPL078C, strain atp4, hits give low values 1.01 | S. cerevisiae deletion strains, locus YPL106C, strain sse1, hits give low values 0.991 | S. cerevisiae deletion strains, locus YPL240C, strain hsp82, hits give low values 1 | S. cerevisiae deletion strains, locus YPL256C, strain CLN2, hits give low values 0.98 | S. cerevisiae deletion strains, locus YPR119W, strain clb2, hits give low values 0.974 | S. cerevisiae deletion strains, locus YPR141C, strain kar3, hits give low values 0.981 | S. cerevisiae deletion strains, locus YPR163C, strain tif3, hits give low values 0.969 | S. cerevisiae deletion strains, locus YPR167C, strain met16, hits give low values 0.969 | S. cerevisiae deletion strains, strain wtn01, hits give low values 0.985 | S. cerevisiae strains, strain wild type, hits give low values 0.991
